Screen size: about 5,500 compounds; about 2,000 (36%) were called active. Not shown: some 18% with an inconclusive outcome. Cut-off read from the data, not from the text of the source: active = normalized growth mostly below about 0.91 (no sharp cut-off); inconclusive = no clear call, values can overlap the other calls; inactive = mostly above about 0.92. The list shows a part of the results.
Experiment: chemical genetic growth profiling, strain panel (AID 1159580);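 note: tested at 20 µM; growth read once vehicle control cultures reached saturation at 30 °C; 1 = growth at the plate median or of vehicle wells; lower values mean less growth of the strain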
Conditions: growth OD

Measured: normalized growth

CC(=O)O[C@H]1CC[C@@]2(C)C(=CCC3C2CC[C@@]2(C)C3CC[C@@H]2C(C)CCCC(C)C)C1 (stereo partly drawn)
inactive: S. cerevisiae deletion strains, locus YJR066W, strain TOR1, hits give low values 0.96 | S. cerevisiae deletion strains, locus YKL009W, strain mrt4, hits give low values 1.05 | S. cerevisiae deletion strains, locus YKL068W, hits give low values 1 | S. cerevisiae deletion strains, locus YKL085W, strain MDH1 (second series), hits give low values 1.01 | S. cerevisiae deletion strains, locus YKL085W, strain MDH1, hits give low values 1.01 | S. cerevisiae deletion strains, locus YKL160W, strain elf1, hits give low values 0.997 | S. cerevisiae deletion strains, locus YKL190W, strain CNB1, hits give low values 1.01 | S. cerevisiae deletion strains, locus YKR001C, strain vps1, hits give low values 1.06 | S. cerevisiae deletion strains, locus YKR026C, strain gcn3, hits give low values 0.991 | S. cerevisiae deletion strains, locus YKR091W, strain srl3, hits give low values 0.998 | S. cerevisiae deletion strains, locus YLL001W, strain dnm1, hits give low values 0.997 | S. cerevisiae deletion strains, locus YLL026W, hits give low values 0.995 | S. cerevisiae deletion strains, locus YLL041C, strain sdh2, hits give low values 0.995 | S. cerevisiae deletion strains, locus YLR027C, strain aat2, hits give low values 0.979 | S. cerevisiae deletion strains, locus YLR039C, strain RIC1, hits give low values 1.08 | S. cerevisiae deletion strains, locus YLR058C, strain SHM2, hits give low values 1.01 | S. cerevisiae deletion strains, locus YLR102C, strain apc9, hits give low values 1.01 | S. cerevisiae deletion strains, locus YLR113W, strain HOG1, hits give low values 0.95 | S. cerevisiae deletion strains, locus YLR221C, strain rsa3, hits give low values 0.979 | S. cerevisiae deletion strains, locus YLR258W, strain gsy2, hits give low values 1.01 | S. cerevisiae deletion strains, locus YLR262C, strain YPT6 (second series), hits give low values 1.01 | S. cerevisiae deletion strains, locus YLR262C, strain YPT6, hits give low values 1.14 | S. cerevisiae deletion strains, locus YLR268W, strain sec22, hits give low values 1.03 | S. cerevisiae deletion strains, locus YLR320W, strain mms22, hits give low values 0.98 | S. cerevisiae deletion strains, locus YLR330W, strain CHS5, hits give low values 1.02 | S. cerevisiae deletion strains, locus YLR342W, strain FKS1 (second series), hits give low values 1.07 | S. cerevisiae deletion strains, locus YLR342W, strain FKS1, hits give low values 0.994 | S. cerevisiae deletion strains, locus YLR357W, strain rsc2, hits give low values 0.985 | S. cerevisiae deletion strains, locus YLR370C, strain arc18, hits give low values 0.991 | S. cerevisiae deletion strains, locus YLR371W, strain rom2, hits give low values 1.02 | S. cerevisiae deletion strains, locus YLR384C, strain iki3, hits give low values 1.01 | S. cerevisiae deletion strains, locus YLR418C, strain cdc73, hits give low values 1.04 | S. cerevisiae deletion strains, locus YML016C, strain PPZ1, hits give low values 1.01 | S. cerevisiae deletion strains, locus YML032C, strain rad52, hits give low values 1.02 | S. cerevisiae deletion strains, locus YML120C, strain ndi1, hits give low values 1 | S. cerevisiae deletion strains, locus YML124C, strain tub3, hits give low values 1.02 | S. cerevisiae deletion strains, locus YMR058W, strain fet3, hits give low values 0.913 | S. cerevisiae deletion strains, locus YMR078C, strain ctf18, hits give low values 1.02 | S. cerevisiae deletion strains, locus YMR125W, strain sto1, hits give low values 0.995 | S. cerevisiae deletion strains, locus YMR129W, hits give low values 0.997 | S. cerevisiae deletion strains, locus YMR205C, strain PFK2, hits give low values 1 | S. cerevisiae deletion strains, locus YMR223W, strain ubp8, hits give low values 1.03 | S. cerevisiae deletion strains, locus YMR231W, strain pep5, hits give low values 0.965 | S. cerevisiae deletion strains, locus YMR307W, strain GAS1, hits give low values 1.03 | S. cerevisiae deletion strains, locus YNL067W, strain RPL9B, hits give low values 1.02 | S. cerevisiae deletion strains, locus YNL071W, strain lat1, hits give low values 0.999 | S. cerevisiae deletion strains, locus YNL128W, strain TEP1, hits give low values 1.02 | S. cerevisiae deletion strains, locus YNL153C, strain GIM3, hits give low values 1.02 | S. cerevisiae deletion strains, locus YNL183C, strain NPR1, hits give low values 0.906 | S. cerevisiae deletion strains, locus YNL209W, strain ssb2, hits give low values 0.999 | S. cerevisiae deletion strains, locus YNL233W, strain BNI4, hits give low values 1 | S. cerevisiae deletion strains, locus YNL248C, strain rpa49, hits give low values 1 | S. cerevisiae deletion strains, locus YNL250W, strain rad50, hits give low values 1.02 | S. cerevisiae deletion strains, locus YNL271C, strain bni1, hits give low values 1.04 | S. cerevisiae deletion strains, locus YNL298W, strain CLA4, hits give low values 1.02 | S. cerevisiae deletion strains, locus YNL307C, strain MCK1, hits give low values 1.03 | S. cerevisiae deletion strains, locus YNL322C, strain KRE1 (second series), hits give low values 0.989 | S. cerevisiae deletion strains, locus YNR049C, strain mso1, hits give low values 0.988 | S. cerevisiae deletion strains, locus YNR052C, strain pop2, hits give low values 1.02 | S. cerevisiae deletion strains, locus YOL012C, strain htz1 0.984 | S. cerevisiae deletion strains, locus YOL147C, strain pex11, hits give low values 1.02 | S. cerevisiae deletion strains, locus YOR001W, strain rrp6, hits give low values 0.974 | S. cerevisiae deletion strains, locus YOR061W, strain CKA2, hits give low values 1.01 | S. cerevisiae deletion strains, locus YOR069W, strain VPS5, hits give low values 1.01 | S. cerevisiae deletion strains, locus YOR070C, strain gyp1, hits give low values 0.989 | S. cerevisiae deletion strains, locus YOR080W, strain dia2, hits give low values 0.983 | S. cerevisiae deletion strains, locus YOR083W, strain WHI5, hits give low values 1.01 | S. cerevisiae deletion strains, locus YOR106W, strain vam3, hits give low values 1.04 | S. cerevisiae deletion strains, locus YOR136W, strain idh2, hits give low values 1.03 | S. cerevisiae deletion strains, locus YOR144C, strain elg1, hits give low values 1.02 | S. cerevisiae deletion strains, locus YOR184W, strain ser1, hits give low values 1.02 | S. cerevisiae deletion strains, locus YOR231W, strain MKK1, hits give low values 0.972 | S. cerevisiae deletion strains, locus YOR265W, strain rbl2, hits give low values 0.995 | S. cerevisiae deletion strains, locus YOR270C, strain vph1, hits give low values 1.04 | S. cerevisiae deletion strains, locus YOR290C, strain snf2, hits give low values 1 | S. cerevisiae deletion strains, locus YOR316C, strain cot1, hits give low values 1.02 | S. cerevisiae deletion strains, locus YPL051W, strain arl3, hits give low values 0.982 | S. cerevisiae deletion strains, locus YPL078C, strain atp4, hits give low values 1.01 | S. cerevisiae deletion strains, locus YPL106C, strain sse1, hits give low values 0.975 | S. cerevisiae deletion strains, locus YPL240C, strain hsp82, hits give low values 1 | S. cerevisiae deletion strains, locus YPL241C, strain CIN2, hits give low values 1.01 | S. cerevisiae deletion strains, locus YPL256C, strain CLN2, hits give low values 0.964 | S. cerevisiae deletion strains, locus YPR119W, strain clb2, hits give low values 1.01 | S. cerevisiae deletion strains, locus YPR141C, strain kar3, hits give low values 1.02 | S. cerevisiae deletion strains, locus YPR163C, strain tif3, hits give low values 1.04 | S. cerevisiae deletion strains, locus YPR167C, strain met16, hits give low values 1.03 | S. cerevisiae deletion strains, strain wtn01, hits give low values 1.04 | S. cerevisiae strains, strain wild type, hits give low values 1.01

Source: PubChem BioAssay AID1159580 (chemical genetic matrix, 2015)
